This note sets out measurements from PubChem BioAssay AID651768 (National Center for Advancing Translational Sciences (NCATS), 2012).

Among all 360,000 compounds or so, about 1,700 (0.47%) were called active. Entries that show only a call come without a potency. Not shown: some 2% with an inconclusive outcome. The call rests on the fitted dose curve; in most records, active means well fitted inhibition curve with a large enough effect; inconclusive means small, poorly fitted or top-dose-only effect; inactive means no such curve, though single readings can be large or run the other way. The full list was thinned out, with actives kept by preference.
Potency means the concentration at half of the fitted maximal effect.

The experiment deals with Bifunctional 3'-5' exonuclease/ATP-dependent helicase WRN (Homo sapiens) (UniProt Q14191). The experiment is described as follows: qHTS for Inhibitors of WRN Helicase. Further: nearly all actives have a fitted effect of over 55% in size. As to conditions: WRN helicase unwinding, fluorescent forked duplex, kinetic; series mostly up to 114 µM. An excerpt: Inhibition of DNA repair is proposed as a strategy for combating cancer. Synthetic lethality is an approach that exploits preexisting DNA repair deficiencies in certain tumors to develop inhibitors of DNA repair pathways that compensate for the tumor-associated DNA repair deficiency. Because helicases play critical roles in the DNA damage response and in DNA repair, particularly in actively dividing and replicating cells, characterization of synthetic lethal relationships of DNA helicases may be of value in developing improved anticancer treatment strategies; moreover, small molecules that specifically target a given DNA helicase may be useful for understanding its role in cellular nucleic acid metabolism. The goal of this project is to identify small molecule, non-covalent chemical inhibitors of the Werner syndrome (WS) helicase (WRN), which plays an important role in cell proliferation, the replication stress response, and DNA repair. […] The WRN gene product that is defective in the chromosomal instability disorder has DNA helicase and exonuclease activities and interacts with a number of nuclear proteins to maintain genomic stability. We will employ an optimized high-throughput screening assay that utilizes a fluorescence intensity modulation scheme with a fluorophore and quencher positioned near one another within a duplex deoxyoligonucleotide that contains a single forked structure. After a high-throughput screen of the ~350,000-member Molecular Libraries Small Molecule Repository (MLSMR) collection, followed by data analysis and hit selection, a panel of confirmatory, as well as secondary and ternary, assays will be employed to identify high-confidence WRN inhibitors. Structure-activity relationships will be investigated for the top candidate inhibitor series through medchem expansion. These are the results of the primary screening campaign against the MLSMR. NIH Chemical Genomics Center [NCGC] NIH Molecular Libraries Probe Centers Network [MLPCN] MLPCN Grant: MH096530 Assay Submitter (PI): Robert Brosh, National Institute of Aging
Sequence of Bifunctional 3'-5' exonuclease/ATP-dependent helicase WRN (Homo sapiens) (Q14191 whole entry, looked up): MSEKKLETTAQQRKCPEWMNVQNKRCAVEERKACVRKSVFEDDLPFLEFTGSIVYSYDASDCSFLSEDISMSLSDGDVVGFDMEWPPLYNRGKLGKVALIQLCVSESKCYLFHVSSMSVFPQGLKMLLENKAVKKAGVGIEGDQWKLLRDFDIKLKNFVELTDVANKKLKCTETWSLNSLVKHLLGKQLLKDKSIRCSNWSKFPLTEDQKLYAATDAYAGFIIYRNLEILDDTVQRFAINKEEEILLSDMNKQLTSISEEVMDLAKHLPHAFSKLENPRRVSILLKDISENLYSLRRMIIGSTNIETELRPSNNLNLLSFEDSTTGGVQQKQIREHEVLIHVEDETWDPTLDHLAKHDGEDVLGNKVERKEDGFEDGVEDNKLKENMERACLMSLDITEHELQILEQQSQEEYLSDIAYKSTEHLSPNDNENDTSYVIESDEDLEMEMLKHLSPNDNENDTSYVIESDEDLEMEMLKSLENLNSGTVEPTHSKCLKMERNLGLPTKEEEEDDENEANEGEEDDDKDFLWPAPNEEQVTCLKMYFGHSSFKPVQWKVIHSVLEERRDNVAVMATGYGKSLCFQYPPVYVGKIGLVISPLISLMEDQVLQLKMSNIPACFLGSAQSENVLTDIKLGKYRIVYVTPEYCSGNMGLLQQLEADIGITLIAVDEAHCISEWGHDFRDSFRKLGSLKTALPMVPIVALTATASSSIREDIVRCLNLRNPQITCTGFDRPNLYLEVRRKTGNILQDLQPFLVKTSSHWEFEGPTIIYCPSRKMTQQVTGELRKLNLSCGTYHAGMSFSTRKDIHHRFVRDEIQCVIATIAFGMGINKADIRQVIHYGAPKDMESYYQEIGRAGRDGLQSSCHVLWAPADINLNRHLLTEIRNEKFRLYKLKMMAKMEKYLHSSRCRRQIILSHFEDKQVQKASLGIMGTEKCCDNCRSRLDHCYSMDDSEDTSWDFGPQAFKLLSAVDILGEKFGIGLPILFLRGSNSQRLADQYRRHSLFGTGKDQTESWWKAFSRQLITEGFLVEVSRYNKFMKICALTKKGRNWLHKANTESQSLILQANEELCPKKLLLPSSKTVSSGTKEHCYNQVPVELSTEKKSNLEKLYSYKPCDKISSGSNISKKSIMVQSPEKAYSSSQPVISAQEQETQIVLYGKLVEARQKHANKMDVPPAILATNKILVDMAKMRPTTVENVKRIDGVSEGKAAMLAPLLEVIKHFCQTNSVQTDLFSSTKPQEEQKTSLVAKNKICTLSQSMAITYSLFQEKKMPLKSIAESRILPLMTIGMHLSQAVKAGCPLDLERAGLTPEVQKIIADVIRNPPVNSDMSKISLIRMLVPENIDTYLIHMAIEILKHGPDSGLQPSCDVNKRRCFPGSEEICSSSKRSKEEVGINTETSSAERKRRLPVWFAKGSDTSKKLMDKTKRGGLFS
Three muL of reagents (buffer in columns 3 and 4 as negative controls; WRN at 20 nM final concentration in columns 1 and 2 as positive controls; columns 5-48 as test reactions) will be dispensed into a 1536-well Greiner black plate via solenoid-valve based nanoliter dispensers. Compounds (23 nL each in columns 5-48) and control (23 nL each in column 2 as dose-response) will be transferred via a Kalypsys pintool equipped with a 1536-pin array. Plates will be incubated for 15 min at room temperature, and then 1 µL of substrate (100 nM forked duplex oligonucleotide and 2 mM ATP final concentrations) will be added to start reaction, and plate will be transferred into a ViewLux high-throughput CCD imager where reaction progress is measured in kinetic mode using standard red-fluorescence optics (excitation filter 525 nm, emission filter 598 nm).
Background: qHTS replaces the single test concentration by a dilution series.
Take `Cc1cccc(CN2CCN(C3CN(Cc4cn(Cc5cc(C)cc(C)c5)nn4)S(=O)(=O)C3)CC2)c1` (stereo not drawn): the Potency entry is “inactive”.
Take `CN(C)c1ccc(C(CNC(=O)c2ccc(F)cc2)c2c[nH]c3ccccc23)cc1` (stereo not drawn): the Potency result is “inactive”.
`CCN(C(=O)COC(=O)/C=C/c1nc2ccccc2s1)C1CCS(=O)(=O)C1` (stereo not drawn): the Potency result is “inactive”.
For the molecule `O=c1nc2s/c(=C\c3ccco3)c(=O)n2nc1Cc1ccccc1`, the Potency was 35.5 µM (active).
As for `O=S(=O)(O)c1cc2onnc2c2ccccc12`, the Potency is 56.2 µM (active).
In the case of `O=C(c1cc2cc(Br)cc(Br)c2oc1=O)N1CCOCC1`, the Potency entry is “inactive”.
With `CCc1ccc(N(CC(=O)NCc2cccnc2)S(=O)(=O)c2ccccc2)cc1` the entry was “inactive”.
Consider `Cc1ccc(NC(=O)OCCNC(=O)c2ccncc2)cc1`, for which the Potency entry was “inactive”.
On to `COc1ccc2c(c1)c(=Cc1ccc(N(C)C)cc1)c1cc(-c3ccccc3)[n+](C)n12`, for which the Potency was 28.2 µM (active).
On to `CCCCN(CC)CCNC(=O)c1[nH]c(C)c(C(C)=O)c1C`, for which the Potency result is “inactive”.
Turning to `CCc1c(-c2ccc(F)cc2)ncn1Cc1cccc(-c2ccccc2)c1`, the Potency entry is “inactive”.
On to `CCc1ccc(CN(C)C(=O)CCc2nnc(-c3ccc(-c4ccccc4)cc3)o2)nc1`, for which the Potency entry is “inactive”.
Take `O=C(c1cccnc1)N(Cc1ccccc1)C(=O)c1cccnc1`: the Potency entry is “inactive”.
As to `O=C(O)CSC(NC(=O)c1cccnc1)(C(F)(F)F)C(F)(F)F`, the Potency entry was “inactive”.
`COc1ccc(C(C[N+](=O)[O-])n2nc(C)cc2C)cc1` (stereo not drawn): the Potency is 39.8 µM (active).
As for `CC(=O)Nc1nc(N(C)C)nc(N(C)C)n1`, the entry is “inactive”; as for `CC1CN(/C=C/C(=O)C(F)(F)F)CC(C)O1` (stereo not drawn), “inactive”; as for `CN(CC1CCCO1)S(=O)(=O)c1ccc(C(=O)Nc2ccc([N+](=O)[O-])cc2)cc1` (stereo not drawn), “inactive”.
Take `Cc1cc(Cl)ccc1C(=O)C1CCCN(C(=O)c2nonc2C)C1` (stereo not drawn): the Potency result was “inactive”.
As for `Cc1ccnc(-n2sc3ccccc3c2=O)n1`, the figure is 31.6 µM (active); as for `Cc1ccccc1-c1nc(NC(C)C)nc2cc(-c3ccccc3)sc12`, “inactive”; as for `O=C(N/N=C/c1ccco1)c1ccc(C(=O)N/N=C/c2ccco2)o1`, 39.8 µM (active).
Regarding `C[C@@H]1CN([C@H](C)CO)C(=O)CCCn2cc(nn2)CO[C@H]1CN(C)S(=O)(=O)c1ccc(Oc2ccccc2)nc1`, the Potency entry was “inactive”.
On to `Cc1nc2ccc(S(=O)(=O)NCC(=O)O)cc2s1`, for which the Potency entry was “inactive”.
Consider `Cc1ccccc1NC(=O)CN1C(=O)N/C(=C\c2cccn2-c2cccc(C(=O)O)c2)C1=O`, for which the Potency was 10.6 µM (active).
With `O=S(=O)(NC1CC1)c1ccc(F)c(F)c1` the entry was “inactive”.
For the molecule `Cc1c(C(=O)NCCN(C)C)oc2ccc(S(=O)(=O)N3CCCC3)cc12`, the Potency result is “inactive”.
As for `Cc1c(NC(=O)COC(=O)/C=C/c2cccc(F)c2)c(=O)n(-c2ccccc2)n1C`, the entry is “inactive”.
Take `CCOC(=O)N1CCC(NC(=O)CN2C(=O)COc3ccc(C(C)(C)C)cc32)CC1`: the Potency entry was “inactive”.
As for `CCOP1(=O)C=C(C(C)(C)C)OC1c1ccc(F)cc1` (stereo not drawn), the entry is “inactive”; as for `CN1CCN(C(=O)c2ccc(-c3cc4nc(NCc5cccnc5)n(C)c(=O)c4s3)cc2)CC1`, “inactive”.
As for `COC(=O)[C@@]1(Cc2ccc(OC)cc2)[C@H]2c3cc(C(=O)N4CCCC4)n(Cc4ccc(OC(F)(F)F)cc4)c3C[C@H]2CN1C(=O)c1ccccc1`, the entry is “inactive”; as for `COc1ccc2c(c1)C(=C(C#N)C#N)C(=O)N2CCc1ccccc1`, 50.1 µM (active); as for `O=C(CSC(=S)N1CCOCC1)c1cc(Br)cc(Br)c1O`, 56.2 µM (active).
With `CO/N=C/c1ccc(N2CCN(C(=O)c3cccc(Cl)c3)CC2)c([N+](=O)[O-])c1`, the Potency result is “inactive”.
As for `CCCCCCCNc1nc(Cl)nc(NCCO)n1`, the entry is “inactive”; as for `CCOCCC(=O)Nc1ccc2c(c1)c(=O)n(C)n2-c1ccc2ccccc2c1`, “inactive”.
Turning to `Cc1ccc(S(=O)(=O)NC[C@H]2O[C@@H](n3cnc4c(N)ncnc43)[C@H](O)[C@@H]2O)s1`, the Potency entry was “inactive”.
Take `CCC(C)CN1C(=O)CSCC1(C)C(=O)NCc1ccccc1` (stereo not drawn): the Potency result is “inactive”.
In the case of `COc1ccc(CNC(=O)/C(C#N)=C/c2cccc(OC)c2OC)cc1`, the Potency entry was “inactive”.
As for `CC1(c2cccc(N)c2)OCCO1`, the entry is “inactive”; as for `C#CCOCCOCCOCCNc1nc(N2CCN(C(=O)C([C@@H](C)CC)n3cc(C(N)COC(=O)C(F)(F)F)nn3)CC2)nc(N2CCN(C(=O)[C@H](CCCCN)n3cc(C(N)CC(C)C)nn3)CC2)n1` (stereo partly drawn), “inactive”.
Regarding `Cc1cccc(C)c1Nc1nnc(SCC(=O)NCCCN2CCCC2=O)s1`, the Potency result was “inactive”.
